# In the library only some 19% were active in any assay of this set; here they are far more common.
# HT1080-NT tox: kills 2HG-producing HT-1080-NT fibrosarcoma cells. HT-1080-NT fibrosarcoma viability, CellTiter-Glo ATP luminescence, 48 h. actives 1.6% (n = 360,000). Potency, µM (highest dose often 46.1 µM), inactives show at the top dose activity, negative = less viability, hits mostly cytotoxic;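 further: NT is the 2HG producing partner of a matched IDH1 knockdown line; potency means the concentration at half of the fitted maximal effect; 0% = DMSO-treated cells and -100% = media-only wells without cells; nearly all actives have a fitted effect of over 55% in size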
#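 Compounds were tested in concentration-response format on HT-1080-NT cells for 48 hours at 37 degrees C. Cell viability came from CellTiter-Glo luminescence; curves were classified by r2, response magnitude and activity.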
# IL1B secr inh: blocks inflammasome-driven IL-1 beta release; THP-1 LPS/ATP IL-1B secretion, AlphaLISA, 16 h; active compounds read low; activity change, % at 57.5 µM; actives 4.7% (n = 360,000); in the data active means activity change below about -50%; inconclusive means mostly about -30% to -49%
#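 Secreted IL-1B measured by AlphaLISA bead assay after 16 h compound exposure of THP-1 cells; compounds (final up to 57.5 uM) added 1 h before LPS (250 ng/mL) and ATP (1.25 mM) stimulation; lower signal means less secretion.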
# TDP1 cell noCPT: qHTS for Inhibitors of human tyrosyl-DNA phosphodiesterase 1 (TDP1): qHTS in cells in absence of CPT | DT40 Tdp1-/- hTDP1 cells, no CPT, ATP luminescence, 48 h | Potency, µM (series often up to 46.2 µM), inactives show at the top dose activity change, negative = growth inhibition, usual class: inhibitors | actives 15% (n = 420,000); further: potency means the concentration at half of the fitted maximal effect; nearly all actives have a fitted effect of over 55% in size
#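 Growth of hTDP1-complemented DT40 Tdp1-knockout cells is measured by ATP luminescence after at least 48 hr compound exposure at 37 °C, with DMSO substituting for the 20 nM CPT used in the parallel screen.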
# DT40 TDP1 CPT: growth inhibition of DT40 Tdp1-/-;hTDP1 cells with camptothecin (screen for TDP1 inhibitors). chicken DT40 Tdp1-/-;hTDP1 cells + 20 nM CPT, ATP luminescence, 48 h. actives 12% (n = 420,000). Potency, µM (top dose mostly 46.2 µM), for inactives: top-dose activity change, negative = growth inhibition, hits mostly inhibitors; further: potency means the concentration at half of the fitted maximal effect; nearly all actives have a fitted effect of over 55% in size
#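 Cell growth measured by CellTiter-Glo luminescence after a minimum 48 h, 37 C compound exposure with 20 nM CPT in Tdp1-knockout DT40 cells stably expressing hTDP1, seeded 400/well; qHTS titration format.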
# HT1080 IDH1KD tx: HT-1080 IDH1 knockdown cell toxicity (counter line); HT-1080 IDH1 knockdown viability, ATP luminescence, 48 h; Potency, µM (highest dose often 46.1 µM), inactives show at the top dose activity, negative = toxicity, hits mostly cytotoxic; actives 2% (n = 360,000);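 further: potency means the concentration at half of the fitted maximal effect; 0% = DMSO wells and -100% = cell-free medium wells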
#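 In this qHTS, HT-1080 cells depleted of IDH1 are exposed for 48 h at 37 °C to compound titrations. Toxicity is scored from CellTiter-Glo luminescence, with DMSO as full viability and medium alone as none.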
# Starred values were filed as active, the others as inactive; ? = inconclusive; · = no result shown. Unless noted, the call rests on the fitted dose curve; in most records, active means well fitted curve in the direction sought with a large enough effect; inconclusive means small, poorly fitted or top-dose-only effect, or another doubt; inactive means no such curve, though single readings can be large; an effect the other way counts as inactive or inconclusive. Unless noted, on the % scale 0 is the no-effect control and ±100 the full control effect.
SMILES,HT1080-NT tox,IL1B secr inh,TDP1 cell noCPT,DT40 TDP1 CPT,HT1080 IDH1KD tx
CCCC1=Nc2cc(C(=O)NCCCN3CCOCC3)ccc2Sc2ccccc21,-16%,-22,-21%,-29%,?
CCN1CCS/C1=C/C=C/C1=[N+](CC)CCS1,·,10,0.15µM*,0.18µM*,·
Cc1sc(NC(=O)c2ccco2)nc1-c1ccc2c(c1)CC(C)N2C(=O)C1CC1 (stereo not drawn),7.9µM*,-73*,3.5µM*,6.3µM*,7.9µM*
COc1ccccc1CN1CCC(n2cc(C(=O)N3CCCCC3)nn2)CC1,·,·,-12%,-13%,·
CS(=O)(=O)c1ccc([C@@H](O)[C@@H](CO)NC(=O)C(Cl)Cl)cc1,-21%,-1,3.7µM*,5.8µM*,1%
O=C(CSCc1ccc(Br)cc1)Nc1ccccc1C(=O)N1CCOCC1,3%,6,16µM*,?,13%
O=C(CSc1nccn1Cc1ccc(F)cc1)Nc1ccc(F)cc1F,-3%,0,-25%,-23%,-8%
CCCC(C)NC(=O)Cc1ccccc1 (stereo not drawn),-1%,-11,-10%,-4%,-2%
COc1ccc(C(=O)N/N=C/c2ccc3cccc(O)c3n2)cc1,?,-27,5.2µM*,?,?
Cc1ccc(CN2CCCn3nc(C(=O)NCc4ccc(N(C)C)cc4)cc3C2=O)cc1,·,·,13µM*,?,·
CC(=O)Nc1c(C)nn(-c2ccccc2)c1N1CCC(C(=O)NCc2cccc(Cl)c2)CC1,·,·,-20%,-11%,·
CC(=O)c1c(C)[nH]c(C(=O)Nc2ccc3c(c2)OCCO3)c1C,?,?,-11%,-17%,7%
COc1cccc(NC(=O)c2cnc(SCC(=O)N3CCOCC3)n(C)c2=O)c1,·,·,15µM*,15µM*,·
C/C(=N\N=C(N)N)c1cccc([N+](=O)[O-])c1,0%,-6,13µM*,?,-3%
CCN(CC)CCCNC(=O)c1cc2c(=O)n(CC)c3ccccc3c2s1,?,-57*,?,?,?
COc1ccccc1CN1CCNC(=O)C1CC(=O)NCCc1cnccn1 (stereo not drawn),0%,0,-6%,0%,20%
COc1cccc(N2CCN(C(=O)c3oc4ccccc4c3NC(=O)Cc3ccc(OC)c(OC)c3)CC2)c1,-6%,-10,?,16µM*,-1%
COC(=O)Cn1c(=NC(=O)c2nc3ccccc3s2)sc2cc(S(N)(=O)=O)ccc21,6%,-3,?,?,14%
CCOc1ccccc1NC(=O)C(C)n1nnc2sc3c(c2c1=O)CCCC3 (stereo not drawn),·,·,15µM*,?,·
COc1ncnc2c1ncn2CCCNc1ccc(C)c(C)c1,0%,-10,13µM*,?,1%
O=C(CCS(=O)(=O)c1ccccc1)OCc1ccc([N+](=O)[O-])cc1,14%,18,5%,?,6%
COC(=O)c1nn(-c2ccccc2)c(Cl)c1/C=N/O,-5%,29,-6%,1%,-2%
COc1ccc(-c2ccc3c(c2)c(Sc2ccccc2)c(-c2ccccc2)n3C)cn1,11%,24,?,?,5%
Cc1cc(=O)[nH]c2ccc(O)cc12,·,·,-1%,0.35µM*,·
CCc1ccc(CN(C(=O)c2cc(=O)c3ccc(C)cc3o2)C2CCS(=O)(=O)C2)cc1 (stereo not drawn),·,·,?,16µM*,·
SMILES,HT1080-NT tox,IL1B secr inh,TDP1 cell noCPT,DT40 TDP1 CPT,HT1080 IDH1KD tx
CC1CCCC(NC(=O)CSc2nncs2)C1C (stereo not drawn),2%,14,?,0%,15%
CC(C)C(C)NC(=O)COc1ccc(Sc2ccc(OCC(=O)NC(C)C(C)C)cc2)cc1 (stereo not drawn),0%,10,8.2µM*,12µM*,9%
CC(C)c1nc2ccc(C(=O)NCc3ccccc3Br)cc2o1,·,·,16µM*,?,·
Cc1ccc(C)c(C(=O)CCC(=O)NNC(=O)Cn2nc(C)cc2C)c1,10%,21,2.1µM*,?,10%
O=C(Nc1ccncc1)Nc1cccc(Cl)c1Cl,-24%,-22,?,23µM*,-21%
COc1cc(-c2cc(O)c(-c3ccc4ccccc4n3)c(=O)[nH]2)cc(OC)c1OC,?,4,15µM*,?,-26%
O=C1[C@H](Cc2ccccc2)NCC=CC[C@@H](c2ccc(Cl)cc2)N1Cc1ccccc1,-19%,?,10µM*,?,-21%
COc1ccc(S(=O)(=O)N2CCCCCC2)cc1C(=O)NCc1cccs1,-10%,-8,3%,-16%,0%
CCOC(=O)C1=C(C)NC(C)=C(C(=O)OCC)C1c1cccs1,-12%,1,23µM*,?,-13%
COc1cccc(C2/C(=C(\O)c3ccc4c(c3)OCCO4)C(=O)C(=O)N2CCCN2CCOCC2)c1OC (stereo not drawn),-1%,6,19%,-3%,15%
COCCNc1nc(N)c([N+](=O)[O-])c(NC2CCCCC2)n1,1%,94,4%,?,-22%
COc1cc(NC(=O)CSc2nc(-c3ccc(C(C)C)cc3)no2)cc(OC)c1,·,·,?,-15%,·
COc1cc(NC(=O)c2cc(-c3cccs3)on2)cc(OC)c1OC,-23%,-6,16µM*,21µM*,-29%
S=C(Nc1ccccc1)N1CCN(c2ccccc2)CC1,5%,-8,?,?,11%
Cc1ccc(-n2nnnc2-c2cnoc2-c2cccc(F)c2)cc1,-12%,47,?,26µM*,-12%
CC1CCc2onc(C(=O)N3CCN(c4ccccc4)CC3)c2C1 (stereo not drawn),·,·,-30%,-30%,·
COc1cccc2sc(N3CCN(C(=O)c4cccs4)CC3)nc12,-3%,-14,-24%,?,-2%
O=C(Nc1cc(S(=O)(=O)N2CCOCC2)ccc1N1CCOCC1)c1ccccc1Cl,0%,-8,-14%,6%,17%
O=C1C2=C(Nc3ccccc3SC2c2ccco2)c2ccccc21 (stereo not drawn),-29%,-15,?,-11%,-26%
Fc1ccc(N2CCN(c3ncnc4c3nnn4Cc3ccccc3Cl)CC2)cc1,5%,-10,15µM*,?,10%
O=[N+]([O-])c1cc(S(=O)(=O)Oc2ccccc2)ccc1Cl,15µM*,-101*,0.58µM*,0.58µM*,18µM*
CCOC(=O)C1CCN(C(=O)c2cccc(S(=O)(=O)N(C)C3CCCCC3)c2)CC1,-1%,13,?,?,-4%
O=C(CSc1n[nH]c(-c2ccccc2F)n1)NCC(=O)Nc1ccc(F)c(F)c1F,14%,22,-1%,11%,18%

# Assay outcomes: PubChem BioAssay, National Center for Advancing Translational Sciences (NCATS)
